# Source: PubChem BioAssay
# Where “and” joins values, the source holds several entries; their conditions need not be identical. Identical values can stand only once. Calls of active or inactive are those of the source.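 Rule for the calls, unless noted: active = compounds whose cell count with miR-34 switched on is under 0.7 times the count with it off; inactive = the rest.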
# Tests used:
# [1] = P. berghei load reduction in hepatocytes – cell-based, HepG2, luciferase luminescence, HepG2 viability, primary screen (AID 624349; in the data active = parasite load remaining mostly below about 12%, no sharp cut-off; inactive = mostly above about 10%;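 note: 100% = mean of DMSO negative control wells on the same plate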); conditions: P. berghei liver stage in HepG2, luciferase luminescence, concentration not given here; parasite load remaining: stronger effect = lower value; viability: measured here: HepG2 viability without parasites
# [2] = Wnt pathway potentiators raising nuclear beta-catenin – imaging, WNT3A-conditioned medium, mouse C2C12, NPC library, primary screen (AID 1117326; in the data active = nuclear beta-catenin stimulation mostly above about 4.2%, no sharp cut-off; inactive = mostly below about 10%; note: reference of the scale not given here); conditions: stronger effect = higher value
# [3] = stimulators of insulin release from INS-1E, primary screen, cell-based, 5 mM glucose, NPC library (AID 1117329;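 active = compound raises insulin release from rat beta cells at 5 mM glucose, no numeric limit stated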; note: reference of the scale not given here); conditions: rat INS-1E insulin secretion, at 10 µM, stronger effect = higher value
# [4] = growth inhibition of GSK3B-pretreated HCT116 cells – cell-based, CellTiter-Glo, 0.2 to 20 µM (AID 1117336;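 active = compounds lowering colon cancer cell viability after pretreatment blocking the GSK3B kinase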); conditions: HCT116 viability after GSK3B inhibitor, at 20 µM, stronger effect = higher value
# [5] = inhibition of endothelial tube formation, primary screen, imaging, VEGF stimulated, CD31 staining, tube area, NPC library (AID 1117340;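 active = compound that reduces growth-factor-driven endothelial tube area in a mixed cell culture, no cutoff stated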); conditions: VEGF-stimulated ADSC/ECFC co-culture, at 10 µM, stronger effect = higher value
# [6] = GLP1 release stimulators, primary, NCI-H716, NPC library (AID 1117341;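 active = compound raises GLP1 secretion from the human gut endocrine cells, with no numeric limit stated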; note: reference of the scale not given here); conditions: NCI-H716 cells, at 10 µM, stronger effect = higher value
# [7] = HCT116 colon cancer cell growth inhibition, primary screen, CellTiter-Glo luminescence, NPC library (AID 1117342;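 active = compounds that lower survival of HCT116 colon cancer cells in the luminescence readout, no numeric limit stated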); conditions: at 20 µM (top of the series)
# [8] = reduced SW480 viability measured with CellTiter-Glo, NPC library, primary (AID 1117343;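 active = compounds that lower viability of the colon cancer cells in the luminescence readout, with no numeric limit stated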); conditions: CellTiter-Glo luminescence; at 20 µM (top of the series) unless noted
# [9] = NPC library primary testing for decreased DLD-1 cell viability via CellTiter-Glo (AID 1117346;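 active = compounds that lower survival of DLD-1 colon cancer cells in the luminescence readout, no cutoff given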); conditions: DLD-1 viability, CellTiter-Glo luminescence; at 20 µM (top of the series)
# [10] = viability loss with induced miR-34 in A549 – imaging, A549 dox-inducible miR-34, nuclei and caspase counts, primary screen (AID 1347080); conditions: A549 miR-34 inducible, Hoechst nuclei count, 48 h
# [11] = MELAS cybrid and Rieske KO viability enhancers – cell-based, MELAS cybrids, Rieske KO mouse fibroblasts, CellTiter-Glo, primary screen (AID 1508586;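 active = mean z-score across replicates of 1.96 or higher in either the MELAS or the Rieske mutant cell line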;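 note: z relative to plate mean and SD of compound and empty wells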); conditions: low glucose
# [12] = galactose survival enhancers in mitochondrial complex I cybrids – cell-based, galactose medium, ATP luminescence, primary screen (AID 1645843;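 active = z-score of at least 1.8 in each of two replicates, scored against plate mean and spread of sample wells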;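 note: positive z means more ATP and so rescue of galactose-driven cybrid death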); conditions: complex I mutant cybrid cells, 72 h, stronger effect = higher value
# [13] = stronger effect = lower value, cell number ratio, induced over uninduced
# [14] = measured here: relative caspase fold change +Dox/-Dox
# [15] = measured here: total cells with miR-34 induction, stronger effect = lower value
# [16] = measured here: total cells without miR-34 induction
# [17] = MELAS cybrid survival, CellTiter-Glo 48 h, stronger effect = higher value
# [18] = Rieske KO mouse fibroblast survival, CellTiter-Glo 72 h
Compound,parasite load remaining [1],viability [1],nuclear beta-catenin stimulation ([2]; at 10 µM),"nuclear beta-catenin stimulation ([2]; stimulation, at 2 µM) [%]",insulin secretion stimulation [3],viability decrease [4],tube area decrease [5],GLP1 secretion stimulation [6],inhibition of viability [7],viability decrease (inhibition) [8],viability decrease (inhibition) [9],"fold change [10, 13]","fold change [10, 14]","cell count [10, 15]","cell count [10, 16]","z-score [11, 17]","z-score [11, 18]",z-score [12]
CCN[C@H]1CN(CCCOC)S(=O)(=O)c2sc(S(N)(=O)=O)cc21,113% (inactive) and 65.9% (inactive),109% and 72.4%,1.3% (inactive),1.1,3.9% (inactive),-7.1% (inactive),-15% (inactive),0.6% (inactive),6.4% (inactive),7.5% (inactive),14.9% (inactive),0.831 (inactive),1.12,8040,9670,0.333 (inactive),0.0327,–
CC1(C)[C@@H](OC(=O)CCC(=O)O)CC[C@]2(C)[C@H]3C(=O)C=C4[C@@H]5C[C@@](C)(C(=O)O)CC[C@]5(C)CC[C@@]4(C)[C@]3(C)CC[C@@H]12,77.3% (inactive),94.7%,4.8% (inactive),1.3,-1% (inactive),50.3% (active),15.3% (inactive),2.7% (inactive),43.6% (inactive),15.1% (inactive),35.6% (inactive),0.87 (inactive),1.72,9330,10700,0.704 (inactive),0.0878,–
OCCOCCN1CCN(C(c2ccccc2)c2ccc(Cl)cc2)CC1 (configuration not stated),40.8% (inactive) and 106% (inactive),45.3% and 147%,3.6% (inactive),2.4,4.2% (inactive),-78.9% (inactive),28% (inactive),13.3% (inactive),38.2% (inactive),46.4% (inactive),14.4% (inactive),0.893 (inactive) and 0.907 (inactive) and 0.862 (inactive),1.48 and 0.309 and 0.812,8690 and 7710 and 8370,9730 and 8500 and 9700,-0.954 (inactive) and -0.244 (inactive) and -0.546 (inactive),0.434 and -0.172 and -0.069,-0.645 (inactive)
Cc1ccc(Cl)c(OCC(O)CNC(C)(C)C)c1 (configuration not stated),–,–,0.2% (inactive),0.1,1% (inactive),-43.6% (inactive),-6.8% (inactive),0% (inactive),-1.43% (inactive),-8.9% (inactive),-15.9% (inactive),0.861 (inactive),0.19,8600,9990,0.548 (inactive),-0.195,0.405 (inactive)
Cc1cc2c(OCC(CNC(C)(C)C)OC(=O)c3ccccc3)cccc2[nH]1 (configuration not stated),45.6% (inactive),114%,-0.6% (inactive),-2.3,38.9% (active),8% (inactive),-1.9% (inactive),8.9% (inactive),30.9% (inactive),-10.4% (inactive),-25.2% (inactive),0.853 (inactive),1.26,9400,11000,-0.871 (inactive),-1.26,0.13 (inactive)
C=CCNC(N)=S,–,–,5.1% (inactive),2.3,-0.8% (inactive),-2.15% (inactive),-31.3% (inactive),-0.3% (inactive),-19.1% (inactive),23.8% (active),-4.7% (inactive),0.867 (inactive) and 0.831 (inactive),1.24 and 0.686,7540 and 8140,8690 and 9790,-0.239 (inactive),-0.148,–
C[C@H](NCCc1ccc(O)cc1)[C@H](O)c1ccc(O)cc1,80.4% (inactive) and 86.8% (inactive),111% and 73.3%,-1.4% (inactive),-0.2,4.3% (inactive),-8.6% (inactive),5.1% (inactive),-4.3% (inactive),4.7% (inactive),0.4% (inactive),-16.7% (inactive),0.881 (inactive) and 0.9 (inactive),1.49 and 0.723,8830 and 9090,10000 and 10100,-0.276 (inactive) and 0.441 (inactive),-0.155 and 0.32,–
COc1nccnc1NS(=O)(=O)c1ccc(N)cc1,–,–,1.5% (inactive),3.9,1.7% (inactive),3.6% (inactive),2.9% (inactive),2.7% (inactive),6.8% (inactive),-1.3% (inactive),-5.6% (inactive),0.87 (inactive),0.163,9240,10600,0.483 (inactive),-0.166,-0.33 (inactive)
O=C(O)Cc1cccc2ccccc12,–,–,-0.7% (inactive),0.6,-1.5% (inactive),-6.45% (inactive),0% (inactive),1.9% (inactive),12.9% (inactive),39.8% (inactive),-0.4% (inactive),0.971 (inactive),1.32,8040,8280,0.391 (inactive),-0.24,0.46 (inactive)
CC(C)(CO)[C@@H](O)C(=O)NCCCO,20.9% (inactive) and 97.7% (inactive) and 20.3% (inactive),47.1% and 90.5% and 98.9%,1.6% (inactive),1.3,-2.9% (inactive),-4.45% (inactive),10.3% (inactive),3.1% (inactive),4.3% (inactive),100% (active),-5.1% (inactive),0.883 (inactive) and 0.939 (inactive),1.21 and 2.44,8270 and 12000,9370 and 12800,0.185 (inactive),0.0963,–
